Results reported in the supplement of paper PMC10849652.
About 8,800 targets were measured; listed, in parts, are those with a hit and a random draw of the rest. About 0.5% of all pairs of compound and target were hits.

The targets below were run with C#Cc1cccc(Nc2ncnc3cc(OCCOC)c(OCCOC)cc23)c1 [erlotinib] (assay: log2 fold change, soluble protein after heating vs DMSO (PISA); higher = thermal stabilisation; K562 lysate, 10 uM; active = over 0.2 and 3.5 SD of the protein, either way, in both replicates (recomputed)).
How it was run: (§1)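 Log-two fold change in thermal stability relative to solvent controls is reported from duplicates. For each sample, crude K562 extract from dounce-homogenised pellets in PBS pH 7.4 with 1 mM MgCl2, at 1 mg/mL protein, was treated with 10 μM compound for 30 min. Aliquots heated for 3 min across 48°C-58°C were pooled, brought to 0.5% NP-40 at 4°C and cleared at 21,000xg for 90 min. The supernatant was quantified by TMTpro 16plex LC-MS/MS with channel sums equalised.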

Sequence of UniProt P31949 (P31949 whole entry, looked up): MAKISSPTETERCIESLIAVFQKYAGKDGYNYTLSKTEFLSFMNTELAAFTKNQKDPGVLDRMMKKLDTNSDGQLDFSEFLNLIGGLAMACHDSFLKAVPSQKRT
Sequence of UniProt Q13530 (Q13530 whole entry, looked up): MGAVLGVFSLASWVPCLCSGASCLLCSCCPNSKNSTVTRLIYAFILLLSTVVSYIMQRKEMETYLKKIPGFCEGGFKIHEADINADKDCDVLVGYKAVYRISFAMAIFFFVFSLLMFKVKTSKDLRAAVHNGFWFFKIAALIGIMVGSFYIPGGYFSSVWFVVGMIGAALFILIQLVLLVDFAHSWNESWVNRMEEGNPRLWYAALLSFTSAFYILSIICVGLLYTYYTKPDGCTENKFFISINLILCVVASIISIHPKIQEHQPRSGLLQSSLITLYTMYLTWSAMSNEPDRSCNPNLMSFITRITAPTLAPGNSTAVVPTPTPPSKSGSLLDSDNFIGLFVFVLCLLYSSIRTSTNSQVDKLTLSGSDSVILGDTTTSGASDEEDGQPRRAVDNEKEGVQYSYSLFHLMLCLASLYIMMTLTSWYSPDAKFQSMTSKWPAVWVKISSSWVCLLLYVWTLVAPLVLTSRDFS
Sequence of UniProt Q53S08 (Q53S08 whole entry, looked up): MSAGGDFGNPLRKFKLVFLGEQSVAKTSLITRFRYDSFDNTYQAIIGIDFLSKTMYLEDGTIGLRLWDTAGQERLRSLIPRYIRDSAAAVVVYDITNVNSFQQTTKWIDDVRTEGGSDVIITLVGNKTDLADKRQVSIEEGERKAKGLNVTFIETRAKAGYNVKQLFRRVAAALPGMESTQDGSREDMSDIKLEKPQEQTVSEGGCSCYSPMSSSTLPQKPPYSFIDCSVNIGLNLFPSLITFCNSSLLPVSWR
Sequence of UniProt Q5XPI4 (Q5XPI4 whole entry, looked up): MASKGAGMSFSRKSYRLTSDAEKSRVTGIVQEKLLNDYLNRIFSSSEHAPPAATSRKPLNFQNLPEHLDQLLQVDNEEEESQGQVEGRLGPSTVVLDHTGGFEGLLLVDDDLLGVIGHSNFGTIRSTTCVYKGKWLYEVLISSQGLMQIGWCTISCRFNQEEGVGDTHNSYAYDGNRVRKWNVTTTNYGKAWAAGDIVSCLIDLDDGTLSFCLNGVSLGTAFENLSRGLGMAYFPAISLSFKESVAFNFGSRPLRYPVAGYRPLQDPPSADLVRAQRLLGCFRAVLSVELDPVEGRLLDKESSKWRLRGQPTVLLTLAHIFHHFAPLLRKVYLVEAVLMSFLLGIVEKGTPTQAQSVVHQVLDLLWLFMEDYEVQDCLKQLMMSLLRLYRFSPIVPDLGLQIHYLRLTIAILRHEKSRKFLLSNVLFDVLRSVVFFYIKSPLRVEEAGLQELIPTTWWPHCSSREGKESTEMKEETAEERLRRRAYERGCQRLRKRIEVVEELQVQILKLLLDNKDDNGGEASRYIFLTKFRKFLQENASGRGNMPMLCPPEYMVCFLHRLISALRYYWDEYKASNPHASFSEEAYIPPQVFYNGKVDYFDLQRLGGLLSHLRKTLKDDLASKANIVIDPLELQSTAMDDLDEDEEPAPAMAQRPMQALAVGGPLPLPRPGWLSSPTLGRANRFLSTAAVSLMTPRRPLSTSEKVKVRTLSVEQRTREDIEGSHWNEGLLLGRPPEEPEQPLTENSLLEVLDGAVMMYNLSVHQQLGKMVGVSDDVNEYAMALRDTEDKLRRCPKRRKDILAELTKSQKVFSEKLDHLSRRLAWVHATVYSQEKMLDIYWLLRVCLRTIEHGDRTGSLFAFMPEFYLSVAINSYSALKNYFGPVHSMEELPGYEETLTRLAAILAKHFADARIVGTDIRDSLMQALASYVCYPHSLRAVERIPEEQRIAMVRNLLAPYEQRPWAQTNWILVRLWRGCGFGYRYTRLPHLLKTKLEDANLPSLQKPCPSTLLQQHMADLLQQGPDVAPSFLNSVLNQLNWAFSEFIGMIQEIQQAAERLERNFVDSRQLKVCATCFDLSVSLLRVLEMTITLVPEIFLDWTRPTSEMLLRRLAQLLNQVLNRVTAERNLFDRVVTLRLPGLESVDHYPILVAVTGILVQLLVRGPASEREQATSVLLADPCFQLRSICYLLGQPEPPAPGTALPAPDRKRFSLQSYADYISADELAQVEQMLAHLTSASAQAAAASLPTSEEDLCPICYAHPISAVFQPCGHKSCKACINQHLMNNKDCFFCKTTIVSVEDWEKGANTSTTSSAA
Sequence of UniProt Q7Z6M1 (Q7Z6M1 whole entry, looked up): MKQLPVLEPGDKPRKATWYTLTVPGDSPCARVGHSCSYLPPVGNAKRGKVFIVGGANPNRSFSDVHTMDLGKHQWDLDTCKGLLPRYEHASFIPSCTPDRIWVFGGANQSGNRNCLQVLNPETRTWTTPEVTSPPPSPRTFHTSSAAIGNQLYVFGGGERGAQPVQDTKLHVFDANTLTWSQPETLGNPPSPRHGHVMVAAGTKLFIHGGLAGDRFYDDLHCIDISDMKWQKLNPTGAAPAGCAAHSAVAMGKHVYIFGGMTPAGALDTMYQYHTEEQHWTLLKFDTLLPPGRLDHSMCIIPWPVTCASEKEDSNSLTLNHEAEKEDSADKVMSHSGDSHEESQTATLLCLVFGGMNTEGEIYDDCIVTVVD
Sequence of UniProt P04049 (P04049 whole entry, looked up): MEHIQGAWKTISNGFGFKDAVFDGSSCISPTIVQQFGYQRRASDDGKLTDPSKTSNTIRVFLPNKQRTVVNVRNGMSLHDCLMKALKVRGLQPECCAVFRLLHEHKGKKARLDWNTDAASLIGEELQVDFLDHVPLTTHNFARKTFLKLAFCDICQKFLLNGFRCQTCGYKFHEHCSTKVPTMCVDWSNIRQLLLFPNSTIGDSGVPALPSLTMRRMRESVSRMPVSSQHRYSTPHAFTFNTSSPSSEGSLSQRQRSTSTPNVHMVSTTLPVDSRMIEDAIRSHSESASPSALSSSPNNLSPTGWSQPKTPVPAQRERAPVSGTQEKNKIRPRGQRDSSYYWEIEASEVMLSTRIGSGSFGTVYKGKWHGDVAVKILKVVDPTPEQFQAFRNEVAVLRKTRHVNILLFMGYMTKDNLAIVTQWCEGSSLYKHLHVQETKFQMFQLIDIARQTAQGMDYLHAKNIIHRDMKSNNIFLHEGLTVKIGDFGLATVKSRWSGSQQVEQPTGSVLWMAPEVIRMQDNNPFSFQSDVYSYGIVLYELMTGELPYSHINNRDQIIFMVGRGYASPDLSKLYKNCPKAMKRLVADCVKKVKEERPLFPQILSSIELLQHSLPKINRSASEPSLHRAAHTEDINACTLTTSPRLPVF
Sequence of UniProt O95248 (O95248 whole entry, looked up): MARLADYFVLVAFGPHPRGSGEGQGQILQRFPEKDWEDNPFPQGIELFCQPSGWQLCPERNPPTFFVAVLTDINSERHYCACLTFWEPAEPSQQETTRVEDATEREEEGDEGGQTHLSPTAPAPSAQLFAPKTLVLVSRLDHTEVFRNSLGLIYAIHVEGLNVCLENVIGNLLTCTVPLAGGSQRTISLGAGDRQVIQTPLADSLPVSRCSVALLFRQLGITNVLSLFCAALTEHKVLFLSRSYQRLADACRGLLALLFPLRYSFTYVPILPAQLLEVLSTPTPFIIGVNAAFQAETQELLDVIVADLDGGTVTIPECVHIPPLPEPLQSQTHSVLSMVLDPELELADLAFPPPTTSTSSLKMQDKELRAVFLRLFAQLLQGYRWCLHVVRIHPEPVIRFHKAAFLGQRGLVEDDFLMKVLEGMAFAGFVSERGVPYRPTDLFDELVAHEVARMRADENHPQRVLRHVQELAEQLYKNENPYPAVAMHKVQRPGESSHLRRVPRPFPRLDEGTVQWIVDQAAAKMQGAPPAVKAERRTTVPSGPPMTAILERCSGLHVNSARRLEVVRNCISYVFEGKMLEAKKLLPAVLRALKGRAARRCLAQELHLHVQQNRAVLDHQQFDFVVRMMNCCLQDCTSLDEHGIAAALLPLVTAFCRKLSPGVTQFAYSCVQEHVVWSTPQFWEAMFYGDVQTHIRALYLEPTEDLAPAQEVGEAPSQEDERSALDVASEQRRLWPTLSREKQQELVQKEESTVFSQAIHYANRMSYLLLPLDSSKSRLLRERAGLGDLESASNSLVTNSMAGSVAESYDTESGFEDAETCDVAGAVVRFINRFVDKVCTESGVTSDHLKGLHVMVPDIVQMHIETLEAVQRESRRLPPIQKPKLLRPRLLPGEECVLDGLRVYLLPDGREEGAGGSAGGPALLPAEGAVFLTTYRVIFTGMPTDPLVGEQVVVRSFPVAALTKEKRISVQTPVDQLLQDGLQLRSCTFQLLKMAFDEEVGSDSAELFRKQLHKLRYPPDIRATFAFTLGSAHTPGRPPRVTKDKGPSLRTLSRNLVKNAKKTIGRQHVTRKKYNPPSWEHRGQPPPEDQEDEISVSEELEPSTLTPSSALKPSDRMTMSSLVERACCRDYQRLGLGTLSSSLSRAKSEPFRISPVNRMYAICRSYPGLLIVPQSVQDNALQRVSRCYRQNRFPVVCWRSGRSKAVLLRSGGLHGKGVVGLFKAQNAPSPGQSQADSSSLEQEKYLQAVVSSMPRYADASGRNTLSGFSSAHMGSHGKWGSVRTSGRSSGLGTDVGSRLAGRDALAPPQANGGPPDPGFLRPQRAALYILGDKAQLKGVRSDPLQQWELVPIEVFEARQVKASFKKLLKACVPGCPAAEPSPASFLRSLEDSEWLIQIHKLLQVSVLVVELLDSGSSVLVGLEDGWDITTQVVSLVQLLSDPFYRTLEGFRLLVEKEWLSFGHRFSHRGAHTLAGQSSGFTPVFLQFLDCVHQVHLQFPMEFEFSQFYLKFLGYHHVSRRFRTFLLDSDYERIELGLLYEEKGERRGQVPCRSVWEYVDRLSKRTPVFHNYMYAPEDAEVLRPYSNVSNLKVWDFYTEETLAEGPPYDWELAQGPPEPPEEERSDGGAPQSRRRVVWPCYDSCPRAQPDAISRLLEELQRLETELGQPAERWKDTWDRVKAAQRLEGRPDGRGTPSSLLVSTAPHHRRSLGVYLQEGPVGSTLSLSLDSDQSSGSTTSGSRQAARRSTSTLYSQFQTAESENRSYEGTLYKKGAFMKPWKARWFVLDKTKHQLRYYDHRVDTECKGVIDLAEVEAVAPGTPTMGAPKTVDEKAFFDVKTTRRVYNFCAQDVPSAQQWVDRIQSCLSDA

log2 fold change, inactive:
SERPINI1 (UniProt Q99574) -0.003
SASS6 (UniProt Q6UVJ0) 0.024
RPS6KB1 (UniProt P23443) -0.017
SAMHD1 (UniProt Q9Y3Z3) 0.035
S100A11 (UniProt P31949) 0.02
RTN4IP1 (UniProt Q8WWV3) -0.028
RIOK3 (UniProt O14730) 0.043
RAB6D (UniProt Q53S08) 0.027
RHAG (UniProt Q02094) 0.017
RIPK1 (UniProt Q13546) -0.026
RMC1 (UniProt Q96DM3) 0.015
RAB21 (UniProt Q9UL25) 0
RABEPK (UniProt Q7Z6M1) -0.01
SCO1 (UniProt O75880) 0.008
RINT1 (UniProt Q6NUQ1) 0.056
RDH14 (UniProt Q9HBH5) -0.019
RPL31 (UniProt P62899) -0.018
RAF1 isoform 2 (UniProt P04049) -0.011
RDX (UniProt P35241) -0.013
RPS4X (UniProt P62701) -0.016
RIC1 (UniProt Q4ADV7) 0
RRM1 (UniProt P23921) 0.018
RNF123 (UniProt Q5XPI4) 0.058
RNF181 (UniProt Q9P0P0) 0.031
RNF213, A0A0A0MTC1 0.041
RNF168 (UniProt Q8IYW5) -0.018
SAR1B (UniProt Q9Y6B6) -0.143
RFC2 (UniProt P35250) -0.004
SBF1 isoform 4 (UniProt O95248) 0.033
SERINC3 (UniProt Q13530) 0.068
RPS29 (UniProt P62273) 0.088
RPS26P11 (UniProt Q5JNZ5) -0.028
RFC5 (UniProt P40937) 0.02

What follows are targets tested with C/C(=N\NC(=O)C1=CC(=CC=C1)S(=O)(=O)N2CCOCC2)/C3=C(C=CC(=C3)Cl)O in the same assay as above.
How it was run: as §1

log2 fold change, inactive:
SERPINI1 (UniProt Q99574) -0.021
SASS6 (UniProt Q6UVJ0) 0.016
RPS6KB1 (UniProt P23443) -0.018
SAMHD1 (UniProt Q9Y3Z3) 0.036
S100A11 (UniProt P31949) 0.034
RTN4IP1 (UniProt Q8WWV3) 0.031
RIOK3 (UniProt O14730) -0.114
RAB6D (UniProt Q53S08) -0.071
RHAG (UniProt Q02094) -0.123
RIPK1 (UniProt Q13546) -0.01
RMC1 (UniProt Q96DM3) -0.056
RAB21 (UniProt Q9UL25) -0.008
RABEPK (UniProt Q7Z6M1) 0.014
SCO1 (UniProt O75880) -0.06
RINT1 (UniProt Q6NUQ1) 0.029
RDH14 (UniProt Q9HBH5) 0.021
RPL31 (UniProt P62899) -0.097
RAF1 isoform 2 (UniProt P04049) -0.033
RDX (UniProt P35241) 0.017
RPS4X (UniProt P62701) 0.014
RIC1 (UniProt Q4ADV7) -0.239
RRM1 (UniProt P23921) -0.019
RNF123 (UniProt Q5XPI4) 0.016
RNF181 (UniProt Q9P0P0) 0.037
RNF213, A0A0A0MTC1 0.004
RNF168 (UniProt Q8IYW5) -0.023
SAR1B (UniProt Q9Y6B6) 0.011
RFC2 (UniProt P35250) 0.017
SBF1 isoform 4 (UniProt O95248) -0.059
SERINC3 (UniProt Q13530) 0.145
RPS29 (UniProt P62273) 0.023
RPS26P11 (UniProt Q5JNZ5) -0.021
RFC5 (UniProt P40937) 0.024

What follows are targets tested with C1=CC(=CC=C1C2=NC3=C(N2)C=C(C=C3)C(=O)N)OC4=CC=C(C=C4)Cl in the same assay as above.
How it was run: as §1

log2 fold change, inactive:
SERPINI1 (UniProt Q99574) -0.037
SASS6 (UniProt Q6UVJ0) 0.028
RPS6KB1 (UniProt P23443) -0.034
SAMHD1 (UniProt Q9Y3Z3) 0.004
S100A11 (UniProt P31949) 0.02
RTN4IP1 (UniProt Q8WWV3) -0.028
RIOK3 (UniProt O14730) -0.057
RAB6D (UniProt Q53S08) 0.054
RHAG (UniProt Q02094) -0.087
RIPK1 (UniProt Q13546) -0.017
RMC1 (UniProt Q96DM3) 0.017
RAB21 (UniProt Q9UL25) 0.015
RABEPK (UniProt Q7Z6M1) 0.012
SCO1 (UniProt O75880) 0.036
RINT1 (UniProt Q6NUQ1) -0.01
RDH14 (UniProt Q9HBH5) -0.056
RPL31 (UniProt P62899) -0.03
RAF1 isoform 2 (UniProt P04049) -0.016
RDX (UniProt P35241) 0.014
RPS4X (UniProt P62701) -0.012
RIC1 (UniProt Q4ADV7) -0.074
RRM1 (UniProt P23921) 0.007
RNF123 (UniProt Q5XPI4) -0.008
RNF181 (UniProt Q9P0P0) 0.016
RNF213, A0A0A0MTC1 0
RNF168 (UniProt Q8IYW5) 0.001
SAR1B (UniProt Q9Y6B6) 0.042
RFC2 (UniProt P35250) -0.059
SBF1 isoform 4 (UniProt O95248) 0.042
SERINC3 (UniProt Q13530) 0.065
RPS29 (UniProt P62273) 0.018
RPS26P11 (UniProt Q5JNZ5) -0.015
RFC5 (UniProt P40937) -0.025
